Assay outcomes: PubChem BioAssay, National Center for Advancing Translational Sciences (NCATS)
This is a sample that favours compounds with a hit; in the whole collection about 11% have one here.
IMPase inh = IMPase inhibition in cells; CHO-M1 cells, IP1 accumulation, HTRF TR-FRET ratio; inhibition (IP1 accumulation), % at 46.1 µM; 120,000 tested, under 10 active; AID 901; active = well fitted curve in the direction sought with a large enough effect in the signal ratio, not every such curve was filed as active; inconclusive = small, poorly fitted or top-dose-only effect, or a change in a side signal; inactive = no such curve, though single readings can be large or run the other way; the % refers to the signal ratio;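 also: cells stimulated with carbachol in lithium chloride buffer; plate controls were DMSO basal wells for no effect and reference inhibitor wells for full effect; higher means more IMPase inhibition seen as more IP1 and lower FRET ratio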
Target sequence (P97697 whole entry, looked up): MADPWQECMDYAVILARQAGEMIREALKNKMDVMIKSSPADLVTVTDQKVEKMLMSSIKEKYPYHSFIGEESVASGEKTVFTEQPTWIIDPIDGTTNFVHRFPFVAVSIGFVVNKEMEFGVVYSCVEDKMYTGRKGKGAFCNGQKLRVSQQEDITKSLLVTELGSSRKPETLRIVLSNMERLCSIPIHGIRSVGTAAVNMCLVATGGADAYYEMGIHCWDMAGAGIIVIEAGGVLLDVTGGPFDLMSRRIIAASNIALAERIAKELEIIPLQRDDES
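CHO-M1, 2000 cells/well, cultured 16–30 h; cpd up to 46 uM; carbachol (50 uM solution, stimulation buffer w/ 50 mM LiCl, pH 7.4), 30 min 37C; IP-One TR-FRET, 10 min RT; Ex 320/Em 665, 620; Hill-fit AC50.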
PNC assembly inh = perinucleolar compartment assembly inhibition; PC3M PTB-GFP, PNC prevalence imaging, 16 h; stronger effect = lower value; activity change (PNC), negative = inhibition, % at 10 µM; 3.1% of 140,000 active; AID 2417;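 active = readout at or below -70, meaning at least 70% loss of cells showing the perinucleolar compartment, a nuclear body marking cancer cells; inconclusive = readout between -30 and a set limit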;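 also: plate controls were DMSO wells for no effect and camptothecin positive control wells for full effect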
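PC3M cells stably expressing PTB-GFP, 750–1000 cells/well, treated 16 h at 37 °C with compound (23 nl of library stock), in duplicate. After paraformaldehyde fixation and Hoechst stain, imaged at 20x; PNC prevalence scored by image analysis.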
ALDH1A1 inh = inhibitors of human aldehyde dehydrogenase 1A1 | P00352 | Purified ALDH1A1, NADH fluorescence, propionaldehyde substrate | Potency, µM (doses to about 75.3 µM), inactives show at the highest dose activity, negative = inhibition, usual class: inhibitors | 7.3% of 220,000 active;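 also: potency is read from the fitted curve at half-maximal effect; plate controls were no enzyme wells and a reference inhibitor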
HPGD inh = HPGD (human) dehydrogenase inhibition; P15428; purified HPGD, NADH fluorescence kinetic, PGE2 substrate; Potency, µM, for the others: at the top dose activity change, negative = inhibition, hits mostly inhibitors; 4.3% of 150,000 active; also: potency is read from the fitted curve at half-maximal effect
Target sequence (P15428 whole entry, looked up): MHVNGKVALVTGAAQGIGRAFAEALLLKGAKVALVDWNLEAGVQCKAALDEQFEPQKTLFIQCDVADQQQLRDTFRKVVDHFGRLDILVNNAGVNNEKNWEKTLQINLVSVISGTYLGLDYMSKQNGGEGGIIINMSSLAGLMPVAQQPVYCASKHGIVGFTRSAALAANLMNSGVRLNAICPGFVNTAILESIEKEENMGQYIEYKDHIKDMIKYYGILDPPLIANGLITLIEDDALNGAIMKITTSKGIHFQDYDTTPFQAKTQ
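NADH formation kinetics: reaction with 30 uM PGE2 and 1 mM NAD+ (final), 20 nM enzyme, Tris-HCl pH 8 with Tween 20, after 15 min compound preincubation at room temperature. Fluorescence change, last versus first of five reads.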
IMPase Li cell = membrane-permeable IMPase blocker, potentiated with lithium; CHO-M1 cells, IP1 TR-FRET (IP-One), carbachol + lithium; Potency, µM (doses to about 59.4 µM), for the others: top-dose activity, negative = IMPase inhibition, most hits filed as inhibitors; 0.35% of 210,000 active; AID 1457; active = well fitted inhibition curve with a large enough effect; inconclusive = small, poorly fitted or top-dose-only effect; inactive = no such curve, though single readings can be large or run the other way;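 also: IP1 builds up when IMPase is blocked and the TR-FRET signal falls; potency is read from the fitted curve at half-maximal effect; plate controls were basal vehicle for no effect and high inhibitor control for full effect; nearly all actives have a fitted effect of over 50% in size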
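CHO-M1, 2000 cells/well, 16–30 h culture; cpd + low Li+, 30 min 37C; lysis with d2-IP1/Eu-anti-IP1 Ab, 10 min RT; TR-FRET 665/620 ratio and 620 channel; AC50 via Hill.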
* marks the source's active call; other numbers are inactive results; ? = inconclusive; nt = no result given; [ ] = another dose, or the depositor's remark. Unless noted, calls follow the shape of the dose curve; as a rule, active = well fitted inhibition curve with a large enough effect (not every such curve was filed as active); inconclusive = small, poorly fitted or top-dose-only effect, or another doubt; inactive = no such curve, though single readings can be large or run the other way. Unless noted, % is scaled to controls: 0 for no effect and ±100 for the full control effect.

SMILES	IMPase inh	PNC assembly inh	ALDH1A1 inh	HPGD inh	IMPase Li cell
CC1CCCC(C)N1C(=O)COc1ccccc1F (centres undefined)	nt	nt	6.1%	nt	-0.5%
COC(=O)c1ccc(-c2ccco2)n1Cc1nc(-c2ccc(OC)c(OC)c2)oc1C	10.5	?	7.94µM*	?	37.0%[38.3 µM]
CCc1nn2cc(C(=O)c3ccccc3O)cnc2c1-c1ccc(F)cc1	1.5	63.1	?	15.8µM*	12.1%
CN1/C(=C/C=N/NC(=O)c2ccc([N+](=O)[O-])cc2)C(C)(C)c2ccccc21	nt	?	-7.8%	-18.0%	10.5%
CC(C)(C)C1CCc2c(sc(NC(=O)c3ccco3)c2C(N)=O)C1 (centres undefined)	?	-20.2	?	?	5.62µM*
CCCNC(=O)C1CCN(c2ccc(S(=O)(=O)N3CCOCC3)cc2Cl)CC1	7.5	?	6.2%	15.8µM*	2.2%
CCC(CO)N=C1CC(C)(C)CC(=O)/C1=C(/O)CCCN1C(=O)c2ccccc2C1=O (centres undefined)	nt	nt	-2.8%	nt	-2.5%
Fc1ccc(-n2[nH]nnc2=S)cc1N1CCCC1	10.0	-18.7	14.1µM*	17.8µM*	-17.7%[38.3 µM]
O=C1CC(c2cc(Br)ccc2F)c2cc3c(cc2N1)CCC3 (centres undefined)	-2.3	-97.2*	7.8%	-9.8%	8.3%[38.3 µM]
CCn1c(/C=C/c2c[nH]c3ccccc23)nc2ccccc2c1=O	nt	nt	-10.9%	nt	17.9%
CCC(=O)N(CCC(c1ccc(C)cc1)c1ccco1)Cc1ccco1 (centres undefined)	nt	nt	22.4µM*	nt	nt
Cc1nc2ccccc2nc1SCC(=O)c1ccccc1	?	38.9	22.4µM*	-19.2%	-13.2%
CN1c2ccsc2C(O)=C(C(=S)Nc2ccc(F)c(Cl)c2)S1(=O)=O	-3.6	-16.7	9.46µM*	?	32.3%[38.3 µM]
CCOC(=O)COc1ccc(S(=O)(=O)Nc2cccc(SC)c2)cc1	1.6	-0.3	2.2%	-7.2%	28.5%[38.3 µM]
CCN(CC)c1ccc(/C=N/NC(=O)c2cccc(S(=O)(=O)Nc3ccccc3OC)c2)c(O)c1	nt	37.9	1.8%	-17.1%	-16.9%
CCCCCn1c(=O)[nH]c2cc(C(=O)NCc3ccccn3)ccc2c1=O	nt	nt	12.6µM*	nt	?
Cc1nc(SCc2cccc(Cl)c2)nc2c1CCCC2	1.9	nt	nt	nt	nt
COc1ccc(C(=O)CCN2CCCCCC2)cc1	-0.4	10.2	0.0631µM*	-15.8%	1.3%[38.3 µM]
COCCOC(=O)c1c(C)n(C)c2ccc(OC(=O)C3CC3)cc12	9.2	-25.7	10µM*	-16.1%	31.7%[38.3 µM]
O=C(CSc1nc(-c2ccccc2)[nH]c1-c1ccccc1)Nc1ccc2c(c1)OCCO2	9.2	nt	nt	nt	nt
On1c2c(c3c4nonc4ccc31)CCCC2	-2.3	?	31.6µM*	15.8µM*	9.2%
CCCS(=O)(=O)N1CCN=C1SCc1cccc(C)c1	nt	nt	6.5%	nt	4.9%
COC(=O)c1sc(NC(=O)c2cc(-c3ccccc3)nc3ccccc23)c(C#N)c1C	2.5	18.8	14.1µM*	3.55µM*	14.9%[38.3 µM]
CCCn1c(Sc2nnnn2-c2ccccc2)n[nH]c1=O	3.9	?	-5.7%	-6.1%	-11.1%[38.3 µM]
CC(C)c1ccc(NC(=O)COC(=O)[C@H](CCC(N)=O)NC(=O)c2ccc(F)cc2)cc1	-13.2	-11.7	?	-7.3%	-0.7%
SMILES	IMPase inh	PNC assembly inh	ALDH1A1 inh	HPGD inh	IMPase Li cell
O=C1/C(=C\c2ccc(-c3ccccc3Cl)o2)SC(=S)N1CC1CCCO1 (centres undefined)	-3.4	-16.3	1.41µM*	-19.5%	5.2%[38.3 µM]
CN(CCCNC(=O)c1cn(C)c2ccc(S(=O)(=O)N(C)C)cc2c1=O)c1ccccc1	9.3	?	?	-2.8%	4.6%
O=C(O)/C(=C\c1ccccc1Cl)c1ccc(S(=O)(=O)N2CCCCC2)s1	-13.3	-23.3	?	nt	nt
CC1CCc2cc(F)ccc2N1C(=O)CSc1nnc2c(n1)[nH]c1ccc(F)cc12 (centres undefined)	1.8	?	?	-25.7%	13.7%[38.3 µM]
COc1ccc(-c2nc3cnc(N4CCNCC4)nc3n(Cc3cccs3)c2=O)cc1	nt	nt	?	nt	9.5%
CCOc1ccc2nc(SC3CC(=O)N(c4ccc(OC)cc4OC)C3=O)sc2c1 (centres undefined)	nt	nt	25.1µM*	nt	13.0%
COn1c(-c2ccccc2)nc2c1CCc1nonc1-2	3.9	-24.5	7.94µM*	-23.1%	-13.7%[38.3 µM]
CC[C@@]1([N+](=O)[O-])C[C@H]2C=C[C@@H]1C2	nt	nt	10.1%[13.5 µM]	-9.5%	4.7%
c1ccc(-c2noc(CSc3nnc(Cc4cccs4)n3-c3ccccc3)n2)cc1	2.8	8.0	?	-1.1%	12.2%
O=C(Nc1sc2c(c1C(=O)O)CCC2)c1ccccc1	1.3	-10.6	6.2%	17.8µM*	37.3%[38.3 µM]
O=C(CN1C(=O)S/C(=C/c2ccncc2)C1=O)N1CCOCC1	nt	?	25.1µM*	0.8%	6.4%
CC1=NN(c2ccc(Cl)cc2)C(=O)C1C(c1cccc(O)c1)c1c(C)[nH]n(-c2ccc(Cl)cc2)c1=O (centres undefined)	nt	16.1	3.98µM*	25.1µM*	11.5%
CCCCn1c(=O)c2c(O)cc(=O)oc2c2ccccc21	0.8	?	15.8µM*	-8.5%	?
NC(=O)CC[C@H](NC(=O)c1ccc(F)cc1)C(=O)OCC(=O)Nc1c(F)c(F)c(F)c(F)c1F	nt	-91.9*	14.1%	-7.2%	1.2%
O=C(CSc1nc2ccccc2c(=O)n1Cc1ccco1)c1ccc(F)cc1	11.4	-1.6	11.2µM*	-29.9%	20.2%[38.3 µM]
O=C1NC(=O)C(=C2CCCCCC2)S1	nt	-104.7*	3.7%	?	-0.3%
Cc1ccc(OCC(O)C(C)NC(C)C)c2c1CCC2 (centres undefined)	nt	nt	-13.2%	-8.6%	?
Cc1cc2occ(CC(=O)NC3CCCc4ccccc43)c2cc1C (centres undefined)	nt	26.4	2.24µM*	-9.4%	10.3%
S=C(N=Nc1ccccc1)NNc1ccccc1	nt	-23.9	11.2µM*	?	2.6%
Cc1cccnc1NC(=O)Cn1nc(-c2ccccc2)oc1=S	nt	?	-14.2%	-18.1%	-4.1%
O=C1c2cccnc2C(Nc2cccc(F)c2)N1Cc1ccco1 (centres undefined)	nt	nt	-5.6%	nt	-0.6%
C/C(=N\NC(=O)c1cccc(S(=O)(=O)Nc2ccccc2Cl)c1)c1ccc(-n2ccnc2)cc1	3.6	?	?	-22.0%	39.9%[38.3 µM]
COC(=O)C/C=C\[C@@H](C)[C@@H](/C=N\O[C@@H](C)c1cn([C@H]2COC[C@H]2O)nn1)NS(=O)(=O)c1ccc(C)cc1	nt	nt	-1.0%[13.5 µM]	nt	nt
CCOc1ccc(S(=O)(=O)Nc2ccc(S(=O)(=O)N3CCCCC3)cc2)cc1	-2.2	1.3	2.24µM*	-4.5%	-6.6%[38.3 µM]
C=CCOCC/C=C1/c2ccccc2C(OC)C1C (centres undefined)	nt	nt	3.2%[13.5 µM]	nt	nt
COC(=O)C1CCN(c2ccc(Cl)nn2)CC1	nt	nt	4.7%	nt	-2.5%
